The text below walks through data of PubChem BioAssay (NCATS).

Where “and” joins values, the source holds several entries; their conditions need not be identical. Equal entries are not always repeated. Values without a mark were called inactive. Records with an inconclusive call do not appear. Calls of active or inactive are those of the source. Calls come from the whole dose curve; as a rule, active = well fitted curve in the direction sought with a large enough effect; inconclusive = small, poorly fitted or top-dose-only effect, or another doubt; inactive = no such curve, though single readings can be large; an effect the other way counts as inactive or inconclusive.

Sequence of Cytochrome P450 2D6 (Homo sapiens) (P10635 whole entry, looked up): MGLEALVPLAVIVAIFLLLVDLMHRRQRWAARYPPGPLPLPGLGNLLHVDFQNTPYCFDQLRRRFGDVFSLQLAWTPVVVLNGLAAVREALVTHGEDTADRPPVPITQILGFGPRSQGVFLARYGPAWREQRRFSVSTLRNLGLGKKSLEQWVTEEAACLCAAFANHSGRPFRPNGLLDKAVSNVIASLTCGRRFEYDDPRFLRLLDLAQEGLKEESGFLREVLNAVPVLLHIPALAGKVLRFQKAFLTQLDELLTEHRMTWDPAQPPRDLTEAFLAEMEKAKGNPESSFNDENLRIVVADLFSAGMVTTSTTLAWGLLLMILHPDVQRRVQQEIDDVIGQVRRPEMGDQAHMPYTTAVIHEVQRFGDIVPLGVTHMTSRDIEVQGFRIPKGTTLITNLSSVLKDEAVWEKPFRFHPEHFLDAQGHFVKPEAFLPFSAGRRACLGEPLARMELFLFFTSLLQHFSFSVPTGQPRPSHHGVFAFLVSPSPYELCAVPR
Sequence of Cytochrome P450 3A4 (Homo sapiens) (P08684 whole entry, looked up): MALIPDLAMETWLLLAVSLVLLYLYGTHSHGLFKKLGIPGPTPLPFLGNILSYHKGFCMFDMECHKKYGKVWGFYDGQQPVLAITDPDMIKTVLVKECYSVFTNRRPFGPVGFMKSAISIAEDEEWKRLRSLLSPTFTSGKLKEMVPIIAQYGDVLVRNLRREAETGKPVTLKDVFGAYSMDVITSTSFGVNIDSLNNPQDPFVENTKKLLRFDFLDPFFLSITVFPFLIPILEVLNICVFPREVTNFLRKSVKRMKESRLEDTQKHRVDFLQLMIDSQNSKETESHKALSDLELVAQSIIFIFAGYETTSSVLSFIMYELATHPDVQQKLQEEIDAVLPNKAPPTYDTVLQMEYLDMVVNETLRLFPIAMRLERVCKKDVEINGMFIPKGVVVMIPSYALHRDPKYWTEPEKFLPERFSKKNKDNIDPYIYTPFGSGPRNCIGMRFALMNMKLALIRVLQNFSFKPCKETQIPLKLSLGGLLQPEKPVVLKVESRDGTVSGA

The first test addresses Cytochrome P450 3A4 (Homo sapiens) (UniProt P08684). Description: qHTS Assay for Activators of Cytochrome P450 3A4 (AID 885). Note: nearly all actives have a fitted effect of over 65% in size. The settings on record: recombinant CYP3A4, Luciferin-PPXE luminescence, 60 min; series mostly up to 57.1 µM. An outline of the steps: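 Steps: enzyme/substrate mix dispensed; compound added, 10 min RT; NADPH regeneration solution added, 60 min RT; luciferin detection buffer stops reaction; 20 min later luminescence measured.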
Background: Quantitative high-throughput screening tests each substance at several concentrations.
On to `C/C(CCN1CCCCc2nc(C)c(C)cc21)=N\OC[C@@H](C)[C@H](OCc1ccccc1)C(C)C`, for which the activity change, positive = activation is -49.2% [at 11.4 µM].
Still for that read-out and setting: to `CO[C@H]1COC(=O)C/C=C\[C@@H](C)COC(=O)[C@@H](OCc2ccccc2)/C=C\[C@@H]1C` belongs -63.8% [at 11.4 µM].
Consider `CNC1CCC(c2ccc(Cl)c(Cl)c2)c2ccccc21` (centres undefined), for which the Potency entry was “inactive”.
For the compound `C/C(CCN1CCc2nc(-c3ccccc3)c(-c3ccccc3)cc2C1)=N\O[C@@H](C)c1cc(-c2c(C)cc(C)cc2C)no1`, the activity change, positive = activation is -63.5% [at 11.4 µM].
`CCN1C(=O)[C@H]2[C@H]3[C@H](O)[C@H](O)C/C(=N/O[C@@H](C)c4cn([C@H](CO)Cc5ccccc5)nn4)[C@@H]3CC[C@@H]2C1=O`: the activity change, positive = activation is -35.2% [at 11.4 µM] and -33% [at 11.4 µM].
In the case of `CC(C)C(=O)N[C@@H]1CCCN1C(=O)/C=C\c1ccccc1`, the activity change, positive = activation is -30.2% [at 11.4 µM].
As to `C#CCCCO/N=C1/C[C@@H](O)[C@@H](O)[C@@H]2[C@@H]3C(=O)N(C4CCCCC4)C(=O)[C@H]3CC[C@H]12`, the activity change, positive = activation is -57% [at 11.4 µM].
Consider `CC(C)=CCC/C(C)=C/CO/N=C1/[C@H]2O[C@@H]2[C@@H](O)[C@H]2[C@H]1CCn1c(=O)n(Cc3cc4c(cc3Cl)OCO4)c(=O)n12`, for which the activity change, positive = activation is -56.5% [at 11.4 µM].
Still for that read-out and setting: then `COc1ccc(-c2ccc3c(n2)CCCN3C[C@H](O)CN2CCCc3nc(-c4ccc(Br)cc4)ccc32)cc1`, with -31.9% [at 11.4 µM]; and `C/C(CCC(=O)OC[C@@H]1O[C@H](C#Cc2ccccc2)C=C[C@@H]1Oc1ccc(C)cc1)=N/OC[C@@H](C)[C@H](OCc1ccccc1)C(C)C`, with -45.8% [at 11.4 µM]; and `COc1ccc(COC(=O)N/N=C2/C[C@@H](O)[C@@H](O)[C@@H]3[C@@H]4C(=O)N(c5cccc(Oc6ccccc6)c5)C(=O)[C@H]4CC[C@@H]23)cc1`, with -30.5% [at 11.4 µM].
`CCCNC(=O)OC[C@@H]1O[C@H](CCON=C(C)C)C=C[C@@H]1Oc1ccc(OC)cc1`: the activity change, positive = activation is -58.2% [at 11.4 µM].
Consider `CCc1cc2c(nc1CC)CCN(CC/C(C)=N/OC[C@@H](O)[C@@H]1O[C@@H]3OC(C)(C)O[C@@H]3[C@H]1O)C2`, for which the activity change, positive = activation was -30.5% [at 11.4 µM].

In a further test the target is Cytochrome P450 2D6 (Homo sapiens) (UniProt P10635). Description: qHTS Assay for Inhibitors and Substrates of Cytochrome P450 2D6 (AID 891). Note: nearly all actives have a fitted effect of over 60% in size. Note: potency is the fitted concentration of half-maximal effect. To be noted: recombinant CYP2D6, luciferin-ME EGE luminescence; series mostly up to 11.4 µM. An outline of the steps:
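Human CYP2D6 (5 nM) with 30 uM Luciferin-ME EGE (at Km) in 100 mM KPO4, compound preincubated 10 min, then NADPH regeneration system for 60 min at room temperature. Luciferin read by luminescence; normalized to 1.43 uM quinidine.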
In the case of `O=C(N/N=C1/C[C@@H](O)[C@@H](O)[C@@H]2[C@@H]3C(=O)N(Cc4ccccc4)C(=O)[C@H]3CC[C@H]12)OCc1ccccc1`, the Potency entry was “inactive”.
Consider `CCc1cc2c(nc1CC)CCN(CC/C(C)=N/O[C@@H](C)CN1CCCc3nc(C)c(C)cc31)C2`, for which the Potency is 3.98 µM (active).
The same measure, in the same setting: then `CC(C)=CCC/C(C)=C/CO/N=C1/C[C@@H](O)[C@@H](O)[C@@H]2[C@@H]3C(=O)N(C[C@@H]4CCCO4)C(=O)[C@H]3CC[C@@H]12`, with “inactive”; and `CC(C)[C@H](NC(=O)OC(C)(C)C)[C@@H](O)CC(=O)OC(C)(C)C`, with 3.16 µM (active).
For `CCOC(=O)N/N=C1/C[C@@H](O)[C@@H](O)[C@@H]2[C@@H]3C(=O)N(Cc4ccccc4)C(=O)[C@H]3CC[C@@H]12`, the Potency result was “inactive”.
Take `CC(=O)OC[C@@H]1O[C@@H](O/N=C2/C[C@@H](O)[C@@H](O)[C@@H]3[C@@H]4C(=O)N(Cc5ccccc5)C(=O)[C@H]4CC[C@H]23)[C@H](OC(C)=O)[C@H](OC(C)=O)[C@@H]1OC(C)=O`: the Potency was 3.16 µM (active).
On the same count and under the same terms, to `CO[C@H]1COC(=O)CCC[C@H](C)[C@H](OC)COC(=O)C/C=C\[C@@H]1C` belongs “inactive”.
On to `O=C1[C@@H]2[C@H]3[C@H](O)[C@H](O)C/C(=N/OCc4ccccc4)[C@@H]3CC[C@H]2C(=O)N1c1ccc(F)cc1F`, for which the Potency result is “inactive”.
Consider `CC(C)=NOC[C@@H](O)COCc1ccco1`, for which the Potency entry was “inactive”.
Consider `CC(=O)OC[C@H]1O[C@@H](O/N=C(\C)CCN2CCc3nc(-c4ccccc4)c(-c4ccccc4)cc3C2)[C@H](OC(C)=O)[C@@H](OC(C)=O)[C@H]1OC(C)=O`, for which the Potency was 3.16 µM (active).
Still for that read-out and setting: then `COC(=O)C/C=C\[C@@H](C)[C@@H](/C=N\OC[C@@H](O)COCc1ccco1)OC`, with “inactive”; and `CC(=O)OC[C@@H]1O[C@@H](O/N=C2/C[C@@H](O)[C@@H](O)[C@@H]3[C@H]4C(=O)N(c5ccc(F)cc5F)C(=O)[C@@H]4CC[C@H]23)[C@H](OC(C)=O)[C@H](OC(C)=O)[C@@H]1OC(C)=O`, with 3.16 µM (active).
As for `CC(C)=CCC/C(C)=C/CO/N=C1/C[C@@H](O)[C@@H](O)[C@@H]2[C@@H]3C(=O)N(C(C)(C)C)C(=O)[C@H]3CC[C@H]12`, the Potency result is “inactive”.
In the case of `CCOC(=O)CCN1C(=O)[C@H]2[C@H]3[C@H](O)[C@H](O)C/C(=N/O[C@@H]4O[C@@H](COC(C)=O)[C@@H](OC(C)=O)[C@@H](OC(C)=O)[C@H]4OC(C)=O)[C@H]3CC[C@@H]2C1=O`, the Potency is 3.16 µM (active).
Turning to `CCc1cc2c(nc1CC)CCN(CC/C(C)=N/O[C@@H]1O[C@H](COC(C)=O)[C@H](OC(C)=O)[C@H](OC(C)=O)[C@H]1OC(C)=O)C2`, the Potency is 3.98 µM (active).
As for `CCN1C(=O)[C@H]2[C@H]3[C@H](O)[C@H](O)C/C(=N/O[C@@H]4O[C@H](COC(C)=O)[C@@H](OC(C)=O)[C@H](OC(C)=O)[C@H]4OC(C)=O)[C@@H]3CC[C@@H]2C1=O`, the Potency was 3.98 µM (active).
Same read-out and setting: to `C#CCCCO/N=C1/[C@H]2O[C@@H]2[C@@H](O)[C@H]2[C@H]1CCn1c(=O)n(C)c(=O)n12` belongs “inactive”; to `CO[C@@H]1COC(=O)CC=C[C@@H](C)[C@@H]2C=C[C@H](O)[C@@H](COC(=O)[C@H](C)NC(=O)CC=C[C@H]1C)O2`, “inactive”.
Take `CC(=O)OC[C@@H]1O[C@@H](O/N=C2/C[C@@H](O)[C@@H](O)[C@@H]3[C@@H]4C(=O)N(C5CCCCC5)C(=O)[C@H]4CC[C@H]23)[C@H](OC(C)=O)[C@H](OC(C)=O)[C@@H]1OC(C)=O`: the Potency was 3.98 µM (active).
With `CC(C)c1ccc2c(c1)CC[C@@H]1[C@@](C)(CN)CCC[C@@]21C`, the Potency was 1 µM (active).
Regarding `CC(=O)OC[C@@H]1O[C@H](C/C=N\O[C@@H]2O[C@H](COC(C)=O)[C@@H](OC(C)=O)[C@H](OC(C)=O)[C@H]2OC(C)=O)C=C[C@@H]1OC(C)=O`, the Potency is 3.98 µM (active).
Take `CO[C@@H]1COC(=O)C/C=C\[C@H](C)COC(=O)[C@H](C)NC(=O)C/C=C\[C@H]1C`: the Potency entry was “inactive”.
Turning to `CCN1C(=O)[C@H]2[C@@H]3[C@H](O)C=CC(=O)[C@H]3CC[C@H]2C1=O`, the Potency entry is “inactive”.
Same read-out and setting: then `CO/N=C(\C)CCN1CCCc2nc(C)c(C)cc21`, with 3.98 µM (active); and `CC(=O)OC[C@H]1O[C@@H](ON=C(C)C)[C@H](OC(C)=O)[C@@H](OC(C)=O)[C@H]1OC(C)=O`, with 3.16 µM (active).
On the same count and under the same terms, then `CCOC(=O)CCN1C(=O)[C@H]2[C@H]3[C@H](O)[C@H](O)C/C(=N/O[C@@H]4O[C@@H](COC(C)=O)[C@@H](OC(C)=O)[C@@H](OC(C)=O)[C@H]4OC(C)=O)[C@@H]3CC[C@@H]2C1=O`, with 3.16 µM (active).
